Most compounds without a hit are left out; they make up all but 2.6% or so of the library.
BaF3 tox: parental Ba/F3 cell viability inhibition, counter-screen for JAK2V617F inhibitor project, murine pro-B, CellTiter-Glo luminescence. inhibition, % at 5.6 µM. AID 1486, 2009. 1.1% of 220,000 active. CellTiter-Glo ATP luminescence;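 active means inhibition above a per-campaign cutoff, the mean inhibition of all tested compounds plus 3 SD, cut at about 27% in these data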
DNA FID counter: compounds displacing fluorescent DNA intercalator, primary screen, artefact control for HCV NS3 helicase inhibitor project, biochemical, FID fluorescence; DNA fluorescent intercalator displacement; inhibition, % at 7.9 µM; 0.17% of 290,000 active; in the data active means inhibition above about 37%;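 further: higher means more ethidium bromide displaced from hairpin DNA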
GPR7 antag: GPR7 receptor antagonists, primary screen, cell-based, fluorescence, single concentration; inhibition, % at 4.4 µM; GPR7-expressing cells, fluorescence antagonist assay; Neuropeptides B/W receptor type 1 (Homo sapiens), P48145; 1.1% of 290,000 active; in the data active means inhibition above about 16%, passing the limit was not always enough;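 further: cells stimulated with the agonist NPW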
Target sequence (P48145 whole entry, looked up): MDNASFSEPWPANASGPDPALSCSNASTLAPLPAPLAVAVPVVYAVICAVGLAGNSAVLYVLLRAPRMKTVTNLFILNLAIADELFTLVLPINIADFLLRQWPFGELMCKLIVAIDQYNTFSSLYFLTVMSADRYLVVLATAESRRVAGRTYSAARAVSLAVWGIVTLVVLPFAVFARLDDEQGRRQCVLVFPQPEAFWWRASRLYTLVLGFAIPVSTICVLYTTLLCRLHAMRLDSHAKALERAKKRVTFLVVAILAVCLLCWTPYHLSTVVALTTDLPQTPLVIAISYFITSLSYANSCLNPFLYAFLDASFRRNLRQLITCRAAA
Ba/F3 V617F tox: reduced viability of JAK2V617F-dependent Ba/F3 cells, primary screen, JAK2V617F inhibitor project, cell-based, Ba/F3 EpoR-JAK2V617F, luminescence | ATP luminescence | 1.1% of 220,000 active | inhibition, % at 5.6 µM;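 active means inhibition above the campaign mean plus 3 SD over all tested compounds, cut at about 24% in these data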;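 further: cytokine-independent growth of Ba/F3 cells driven by EpoR plus mutant JAK2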
KLF5 inhibitor: KLF5 expression inhibitors, primary screen, DLD-1 cells, luminescence. 0.23% of 290,000 active. DLD-1 KLF5 promoter-luciferase reporter. inhibition, % at 5 µM. AID 1700, 2009;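 active means inhibition above a per-plate limit of that plate's mean compound inhibition plus 3 SD, cut at about 60% in these data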;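 further: higher means less KLF5 promoter-driven luciferase light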
IEC-6 tox: cytotoxicity in IEC-6 intestinal epithelial cells, primary screen, cytotoxicity control for KLF5 inhibitor project, cell-based, luminescence; IEC-6 cytotoxicity, luminescence viability; inhibition, % at 5 µM; 0.78% of 290,000 active; AID 1825, 2009
GPR7 antag conf: GPR7 receptor antagonists, confirmation, cell-based, fluorescence, single concentration; GPR7-expressing cells, calcium fluorescence antagonist mode; shares compounds with GPR7 antag; inhibition, % at 4.4 µM; 52% of 2,400 active; AID 1952, 2009; in the data active means inhibition above about 24%;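 further: stimulated with the GPR7 agonist NPW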
MCHR1 antagonist: MCHR1 antagonists in cells, counter-screen for GPR7 antagonist project, cell-based, fluorescence, human; MCHR1-expressing cells, fluorescence antagonist assay; AID 2148, 2009; 62% of 2,400 active; inhibition, % at 4.4 µM; shares compounds with GPR7 antag
Of the large screens only hits and unclear results are named; the others gave an inactive call (follow-up assays come after a bar, where shown). Unless noted, no stated cut-off is given here; in the data, active means inhibition above about 22%; inactive means the rest.

O=C(Nc1ccccc1)Nc1cc(Cl)cc(Cl)c1	GPR7 antag 38 | GPR7 antag conf 38 | MCHR1 antagonist 60
OCC1(Cc2ccc(Cl)cc2)CCN(CCCc2ccccc2)CC1	GPR7 antag 26 | GPR7 antag conf 37 | MCHR1 antagonist 31
Clc1c2c(nc3ccccc13)CCC2	none (no result: BaF3 tox, Ba/F3 V617F tox)
CC(C)CCCN1C(Nc2ccccc2)=NC[C@@H]1CC(C)C	none (no result: BaF3 tox, Ba/F3 V617F tox)
COc1ccccc1-n1c(=O)oc2ccc(Cl)cc2c1=O	GPR7 antag 28.0 | GPR7 antag conf inactive | MCHR1 antagonist inactive
Cc1ccc(CNS(=O)(=O)c2ccc(Br)s2)cc1	none (no result: BaF3 tox, Ba/F3 V617F tox)
CCN1CCN(c2ccc(NC(=O)c3ccc(Br)o3)cc2)CC1	none (no result: BaF3 tox, Ba/F3 V617F tox)
CCCCOc1ccc(-c2c(C(=O)Nc3ccccc3)c(C)[nH]c(=S)c2C#N)cc1	none
CCOC(=O)N1CCN(C(=O)CSc2nnc(-c3cccs3)o2)CC1	none
COc1cc(/C=C(\C#N)C(=O)Nc2ccc(C(=O)O)cc2)ccc1OC(=O)c1cccc(F)c1	GPR7 antag 31 (no result: BaF3 tox, Ba/F3 V617F tox) | GPR7 antag conf 34 | MCHR1 antagonist inactive
COC(=O)c1cc(NC(=O)Nc2cccc(Cl)c2)ccc1Cl	GPR7 antag 33 | GPR7 antag conf 52 | MCHR1 antagonist 77
CN1C(=O)C(=C2CCCCCC2)SC1=S	GPR7 antag 30.5 | GPR7 antag conf inactive | MCHR1 antagonist inactive
O=C(NCCN1CCOCC1)c1cc(Br)ccc1Cl	GPR7 antag 29.1 (no result: BaF3 tox, Ba/F3 V617F tox) | GPR7 antag conf inactive | MCHR1 antagonist inactive
CCc1ccc(C(C)NC(=S)NCc2ccc(F)cc2)cc1 (configuration not stated)	GPR7 antag 31 (no result: BaF3 tox, Ba/F3 V617F tox) | GPR7 antag conf 43 | MCHR1 antagonist 75
O=C(Nc1cccnc1)c1cc(-c2ccccc2O)on1	GPR7 antag 38.5 | GPR7 antag conf 40.4 | MCHR1 antagonist 43.3
CCN(CC)S(=O)(=O)c1ccc(N2Cc3ccccc3C2=N)cc1	GPR7 antag 22 | GPR7 antag conf inactive | MCHR1 antagonist inactive
O=C(COc1cccc(NC(=O)c2cccc([N+](=O)[O-])c2)c1)c1ccc(F)cc1	GPR7 antag 29 | GPR7 antag conf 35 | MCHR1 antagonist 70
COc1ccc(C[C@H]2CN3C(=NC[C@@H]3Cc3ccc(O)cc3)N2CCNC(=O)c2ccc(C)c(Br)c2)cc1	none
COc1ccc(Oc2c(Cl)cnn(-c3ccc(C)cc3)c2=O)cc1	GPR7 antag 32 | GPR7 antag conf 63 | MCHR1 antagonist inactive
N#Cc1ccccc1S(=O)(=O)N1CCN(c2ccc(S(=O)(=O)N3CCOCC3)cn2)CC1	none
CCOc1ccc(NC(=O)c2ccc(Br)o2)c([N+](=O)[O-])c1	none
Fc1ccc(Cn2nnnc2C(c2cccs2)N2CCN(C3CCCCC3)CC2)cc1 (configuration not stated)	none

Screening data as filed in PubChem.
